# Compound activity (PubChem)
# C diff HTS – C. difficile growth inhibitors, primary screen, HTS; growth activity, negative = inhibition, % at 16 µg/mL (by protocol); AID 1259249, 2017; 0.25% of 86,000 active; Clostridium difficile clinical isolate growth, OD600, 24 h; active compounds read low;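 active means mean growth activity at or below -80% and every replicate also at or below -80%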;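 further: 0% = DMSO wells and -100% = levofloxacin 16 µg/mL wells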
# Pf Dd2 growth – P. falciparum Dd2 growth inhibitors, primary screen, SYBR Green fluorescence, single dose replicates. 72 h; active compounds read low. activity change, % at 10 µM. 2.3% of 94,000 active. AID 1159554, 2015; in the data active means activity change below about -80%
# T cruzi growth-1 – T. cruzi intracellular proliferation inhibitors, primary screen, cell-based, beta-gal Tulahuen parasites, NIH3T3 host, luminescence. T. cruzi beta-gal in NIH3T3, GalScreen luminescence, 90 h. inhibition, % at 8.34 µM. 5.9% of 77,000 active. AID 624255, 2012;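 active means mean inhibition above about 93%, with at least 55% of replicates each passing it, limit read from the data, passing the limit was not always enough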
# T cruzi growth-2 – T. cruzi intracellular proliferation inhibitors, confirmation, cell-based, NIH3T3 host, beta-gal parasite, luminescence, cherry-pick | shares compounds with T cruzi growth-1 | T. cruzi beta-gal in NIH3T3, GalScreen luminescence, 90 h | inhibition, % at 8.35 µM | 72% of 5,600 active | AID 651739, 2012;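 active means mean replicate inhibition above about 95% and at least 55% of replicates individually reaching it, limit read from the data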
# T cruzi growth-3 – inhibitors of intracellular T. cruzi replication, confirmation, NIH3T3 host cells, beta-gal parasites, cherry-pick, set 2 | shares compounds with T cruzi growth-1 | T. cruzi beta-gal in NIH3T3, GalScreen luminescence, 90 h | inhibition, % at 2.09 µM | 21% of 5,600 active;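 active means mean inhibition above about 95%, with at least 55% of replicates also reaching it, limit read from the data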;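 further: plate controls were neutral control median for no effect and positive control median for full effect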
# 3T3 cytotox – cytotoxicity in mouse NIH/3T3 fibroblasts, confirmation, cytotoxicity control for T. cruzi proliferation inhibitor project, cell-based, cherry-pick, single point; shares compounds with T cruzi growth-1; NIH/3T3 viability, CellTiter-Glo ATP luminescence, 90 h; cytotoxicity (signal decrease), % at 8.35 µM; 14% of 5,600 active; AID 651742, 2012;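 active means mean signal decrease across replicates above about 35% based on untreated-well scatter, with enough replicates individually passing, limit read from the data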;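 further: 0% = median of neutral control wells and 100% = median of positive control wells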
# 3T3 cytotox 2 – NIH/3T3 fibroblast cytotoxicity, confirmation, cytotoxicity control, cell-based, cherry-pick, single point, set 2; shares compounds with T cruzi growth-1; inhibition, % at 24.9 µM; 56% of 5,600 active; NIH/3T3 viability, CellTiter-Glo ATP luminescence, 90 h; AID 651744, 2012;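 active means mean loss of cell viability signal at or above a set limit, and enough replicates individually reaching it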;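 further: 0% = median of neutral control wells and 100% = median of positive control wells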
# Numbers without * were called inactive; ? = inconclusive; . = no result shown. Hits are enriched below; roughly 6.7% of the tested compounds scored in any of these assays.
SMILES,C diff HTS,Pf Dd2 growth,T cruzi growth-1,T cruzi growth-2,T cruzi growth-3,3T3 cytotox,3T3 cytotox 2
O=C(Nc1ccc(-c2ccccc2)cc1)[C@@H]1[C@@H](CO)[C@@H]2Cn3c(cccc3=O)[C@@H]2N1CC1CCCCC1,1,-82*,?,?,105*,-9,104*
CC(C)NC(=O)Nc1ccc2c(c1)C(=O)N([C@@H](C)CO)C[C@H](C)[C@@H](CN(C)Cc1ccc3c(c1)OCO3)OCCCC[C@@H](C)O2,2,-41,59,.,.,.,.
CN(C)C(=O)c1cccc(-c2ccc([C@H]3[C@H](CO)N4CCCCN(Cc5cccnc5)C[C@@H]34)cc2)c1,-10,12,101*,107*,91,-5,-6
COc1ccccc1CNC(=O)C[C@H]1CC[C@H]2[C@@H](COC[C@H](O)CN2Cc2ccccc2)O1,0,-29,.,.,.,.,.
CC(C)(C)[S@@](=O)N1Cc2cc(C(=O)NCc3ccc4c(c3)OCO4)nc(-c3cccc(-c4ccncc4)c3)c2[C@H]1CCO,.,-37,94,.,.,.,.
C[C@H](CO)N1C[C@H](C)[C@@H](CN(C)C(=O)Nc2cccc3ccccc23)OCCCC[C@H](C)Oc2ccc(NS(=O)(=O)c3ccccc3)cc2C1=O,.,-54,.,.,.,.,.
Cc1noc(C)c1S(=O)(=O)Nc1ccc2c(c1)C(=O)N([C@H](C)CO)C[C@@H](C)[C@@H](CN(C)CC1CCCCC1)OCCCC[C@H](C)O2,10,5,6,.,.,.,.
CCCC#Cc1ccc([C@@H]2[C@H](C#N)N(C(=O)CN3CCOCC3)[C@H]2CO)cc1,4,18,99*,90,51,-5,13
C[C@@H]1CN([C@@H](C)CO)S(=O)(=O)c2ccc(C#CCC3CCCC3)cc2O[C@@H]1CN(C)C(=O)CC1CC1,15,-48,120*,89,94,25,107*
COc1cccc(C#Cc2ccc([C@@H]3[C@@H](CO)N(C(=O)C4CCCCC4)[C@H]3C#N)cc2)c1,1,-78,88,.,.,.,.
CCCNC(=O)Nc1ccc2c(c1)C(=O)N(C)C[C@H](OC)[C@@H](C)CN(Cc1ccncc1)[C@H](C)CO2,-2,-2,-1,.,.,.,.
COc1ccc(C#Cc2ccc([C@H]3[C@H]4CN(C(=O)Nc5ccc(F)cc5)CCCCN4[C@H]3CO)cc2)cc1,26,-9,79,.,.,.,.
CCS(=O)(=O)N1CCC2(CC1)CN(C(=O)Nc1c(C)noc1C)[C@@H](CO)c1[nH]c3cc(OC)ccc3c12,-1,-29,.,.,.,.,.
COc1cccc(CN2[C@H](CO)[C@H](c3ccccc3)C23CN(C(=O)C2CCCCC2)C3)c1,14,9,.,.,.,.,.
CC(C)NC(=O)N1CC[C@@H]2[C@@H](CO)N(C)c3ccc(-c4ccc(F)cc4)cc3[C@@H]21,5,17,100*,105*,101*,-22,49*
O=C(c1ccc(F)cc1)N1CC(=O)N2[C@H](CO)[C@H](c3ccc(-c4ccccc4)cc3)[C@H]2C1,-1,-37,.,.,.,.,.
O=C(O)C[C@H]1C=C[C@H](NC(=O)CCN2CCCCC2)[C@@H](CO)O1,-1,-1,.,.,.,.,.
COCC(=O)N1[C@H](CO)[C@H](c2ccc(C#Cc3ccccc3F)cc2)[C@@H]1C#N,12,-43,92,.,.,.,.
CN1C(=O)c2cc(NC(=O)Cc3cccs3)ccc2OC[C@H]2O[C@@H](CC(=O)N[C@@H]3CCN(Cc4ccccc4)C3)CC[C@H]21,-6,.,90,.,.,.,.
C[C@H]1CN([C@@H](C)CO)C(=O)c2cc(NC(=O)CCCCCC(=O)Nc3ccccc3N)ccc2O[C@H]1CN(C)Cc1ccc(Oc2ccccc2)cc1,12,-75,.,.,.,.,.
